Screens deposited in PubChem by National Center for Advancing Translational Sciences (NCATS).
Compounds with a hit are over-represented: about 2.4% of the library has one in this group of screens.
Pol kappa inh – qHTS for Inhibitors of Polymerase Kappa. AID 588579, 2011. purified Pol kappa, fluorescent DNA synthesis assay, 10 min. hit rate 0.53% among 400,000. Potency, µM (top dose mostly 107 µM), for inactives: at the highest dose activity, negative = inhibition, hits mostly inhibitors; note: % is set by controls: 0 for no effect and ±100 for the full control effect
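Kinetic fluorescence screen: compound preincubated 15 min RT with 10 nM enzyme; 50 nM substrate (final) initiates; reads at 0/10 min.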
POLB inh – qHTS Assay for Inhibitors of DNA Polymerase Beta. P06746. AID 485314, 2010. Potency, µM (top dose mostly 114 µM), without a hit: at the highest dose activity change, negative = inhibition, hits mostly inhibitors. Pol beta primer extension/strand displacement, fluorescence kinetic. hit rate 1.3% among 340,000; note: % is set by controls: 0 for no effect and ±100 for the full control effect
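Preincubation: enzyme (10 nM) with compound, 15 min, RT. Reaction: substrate added to 50 nM final. Reads: 0 and 10 min. Analysis: normalized, Hill fit.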
Pol eta inh – qHTS for Inhibitors of Polymerase Eta; recombinant Pol eta, fluorescent DNA replication assay; Potency, µM (highest dose often 114 µM), for inactives: at the highest dose activity change, negative = inhibition, usual class: inhibitors; hit rate 1.2% among 390,000; AID 588591, 2011; note: % is set by controls: 0 for no effect and ±100 for the full control effect
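Pol eta at 10 nM preincubated with compounds 15 min at room temperature; reaction started with fluorescent substrate (50 nM final) and read kinetically at 0 and 10 min.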
WRN inhibitor – qHTS for Inhibitors of WRN Helicase | Bifunctional 3'-5' exonuclease/ATP-dependent helicase WRN (Homo sapiens), Q14191 | WRN helicase unwinding, fluorescent forked duplex, kinetic | Potency, µM (doses to about 114 µM), without a hit: at the top dose activity change, negative = inhibition, hits mostly inhibitors | hit rate 0.46% among 360,000; note: % is set by controls: 0 for no effect and ±100 for the full control effect; nearly all actives have a fitted effect of over 55% in size
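Screening of the MLSMR collection measured strand separation of a quenched forked DNA duplex (100 nM) by 20 nM WRN with 2 mM ATP, all final. Compounds were preincubated with enzyme 15 min at room temperature.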
FEN1 inh-1 – qHTS Assay for the Inhibitors of Human Flap endonuclease 1 (FEN1); P39748; Recombinant FEN1 flap cleavage, fluorescence, 15 min; Potency, µM (titrated, usually from 114 µM), for the others: top-dose activity change, negative = inhibition, usual class: inhibitors; hit rate 0.35% among 390,000; AID 588795, 2011; note: % is set by controls: 0 for no effect and ±100 for the full control effect; nearly all actives have a fitted effect of over 65% in size
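Quantitative HTS format: each compound was titrated, incubated with 10 nM nuclease for 15 min at room temperature, then challenged with flap substrate at 50 nM final. Signal change over 15 min gave concentration–effect curves.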
Pol iota inh – qHTS for Inhibitors of Polymerase Iota | DNA polymerase iota (Homo sapiens), Q9UNA4 | Pol iota fluorescent replication assay, 10 min | Potency, µM (series often up to 115 µM), for the others: top-dose activity, negative = inhibition, most hits filed as inhibitors | hit rate 1% among 390,000 | AID 588590, 2011
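Pol iota at 10 nM preincubated 15 min with compounds at room temperature; reaction started with fluorescent substrate, 50 nM final. Fluorescence read kinetically at 0 and 10 min; buffer-only wells as negative control.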
FEN1 inh-2 – qHTS Assay for the Inhibitors of FEN1: Confirmatory Assay for Cherry-picked Compounds; shares compounds with FEN1 inh-1; FEN1 flap cleavage, TAMRA/BHQ2 fluorogenic DNA substrate; Potency, µM, hits mostly inhibitors; hit rate 79% among 880; note: nearly all actives have a fitted effect of over 60% in size
* = called active by the depositor; ? = inconclusive; . = no result shown; [ ] = remark or other dose. Calls come from the whole dose curve; as a rule, active = well fitted curve in the direction sought with a large enough effect; inconclusive = small, poorly fitted or top-dose-only effect, or another doubt; inactive = no such curve, though single readings can be large; an effect the other way counts as inactive or inconclusive. Potency is the fitted concentration of half-maximal effect.

SMILES	Pol kappa inh	POLB inh	Pol eta inh	WRN inhibitor	FEN1 inh-1	Pol iota inh	FEN1 inh-2
O=C1CN(C(=O)COC(=O)c2ccc([N+](=O)[O-])o2)c2ccccc2N1	-25%	.	?	1%[11.6 µM]	?	?	19*
COc1ccc(-c2cc3nc(C)cc(-c4ccc(OC)cc4)n3n2)cc1	-8%	11%	-16%	-3%	6%	0%	.
CC1CCN(S(=O)(=O)c2ccc(NC(=O)CN3CCCC3)cc2)CC1	6%	-27%	-21%	-5%	3%	136%	.
Nn1cnnc1N/N=C\c1ccc(-c2ccccc2[N+](=O)[O-])o1	-8%	-19%	-7%	-19%	-10%	2.8µM*	?
CC(C)(C)S(=O)(=O)/C(C#N)=N/Nc1ccc(S(C)(=O)=O)cc1	-2%	-2%	-16%	-4%[57.1 µM]	-9%	93%	.
CCCCn1c(NC(=O)c2ccco2)c(S(=O)(=O)c2ccc(C)cc2)c2nc3ccccc3nc21	-9%	?	-24%	?	-26%	43%	.
O=[N+]([O-])c1ccc(C=Nc2cccc3ccccc23)s1	-13%	?	?	-4%	?	?	6*
CCN1C(=O)c2cccc3c(S(=O)(=O)NCc4cccnc4)ccc1c23	-2%	28%	-12%	-18%[57.1 µM]	-4%	13%	.
CC1(OC(=O)C2CCCC2)C(=O)C=C2C=C(c3ccsc3)N(CCCCO)C=C2C1=O (centres undefined)	1%	29%	-7%	5%	15%	107%	.
O=C(Cn1cnc2sc(-c3ccccc3)cc2c1=O)NCc1ccccc1	-7%	?	-10%	-11%	0%	?	.
COc1cc2[nH]c3c(N4CCN(c5ccccn5)CC4)ncnc3c2cc1OC	-26%	-8%	?	?	28µM*	?	24*
CC1(O)CC(c2ccc(Cl)cc2)=NN1C(=O)c1ccc([N+](=O)[O-])cc1 (centres undefined)	-14%	-13%	-4%	3%[57.1 µM]	-5%	70%	.
O=C1CSc2ccc(S(=O)(=O)NCc3ccccc3Cl)cc2N1	-17%	15%	?	-6%	0%	25%	.
COc1cccc(-c2nc(NCCN3CCOCC3)c3ccccc3n2)c1O	-17%	?	?	-19%[57.1 µM]	40µM*	?	?
NNC(=O)c1oc2nc(-c3ccco3)cc(-c3ccco3)c2c1N	?	?	?	?	50µM*	?	38*
O=C(Nc1ccc(C(=O)O)cc1)Nc1ccc([N+](=O)[O-])cc1	-8%	12%	-30%	-28%	4%	150%	.
Nc1nc(C23CC4CC(CC(C4)C2)C3)[nH]c(=O)n1	-13%	2%	6%	-4%[11.6 µM]	?	18%	34*
Cc1cc2oc3cc(NCCC4CCCN4C)ccc3c(=O)c2cc1C (centres undefined)	-4%	.	?	-29%	35µM*	-19%	34*
C/C(=N\Nc1nc2ccccc2c(=O)n1O)c1ccco1	-23%	?	?	-14%[11.6 µM]	?	18µM*	30*
O=C(CSc1nccc(=O)[nH]1)Nc1cccc(S(=O)(=O)N2CCOCC2)c1	4%	19%	-18%	-3%	20%	21%	.
Cc1cccc(NC(=O)NNC(=O)COc2ccc3ccccc3c2)c1	5%	8%	-4%	12%	-3%	11%	.
O=C(CSc1nnc2ncccn12)Nc1cccc2ccccc12	4%	55%	-8%	2%	3%	25%	.
O=C(Nc1cccc(O)c1)c1ccc2c(c1)C(=O)N(Cc1ccco1)C2=O	-33%	?	-7%	-18%	-7%	?	.
CCN(CC)CCNc1ccc(CO)c2sc3ccccc3c(=O)c12	?	16µM*	-18%	-16%	32µM*	20µM*	34*
NCCCC[C@@H]1NC(=O)c2cc([N+](=O)[O-])cc(F)c2NCCCC[C@@H](C(N)=O)NC(=O)CNC1=O	7%	-1%	-26%	-2%	?	21%	.
SMILES	Pol kappa inh	POLB inh	Pol eta inh	WRN inhibitor	FEN1 inh-1	Pol iota inh	FEN1 inh-2
COCCn1c(C)cc(C(=O)COC(=O)c2ccc([N+](=O)[O-])o2)c1C	-26%	?	79µM*	1%	?	?	15*
CC(C)CCn1c(SCC(=O)OCn2nnc3ccccc3c2=O)nc2ccccc2c1=O	-5%	0%	-5%	-3%[57.1 µM]	12%	0%	.
Cc1ccc(NC(=O)/C=C/c2ccc(Cl)cc2)c(Br)c1	-11%[60.1 µM]	35%	-1%	.	-12%	-21%	.
Cc1cc(Cl)ccc1NS(=O)(=O)c1cc2[nH]c(=O)c(=O)[nH]c2cc1C	-9%	39%	-8%	.	-18%	16%	.
CC(C)c1ccc(-c2noc(SCC(=O)N3CCN(c4ccccc4F)CC3)n2)cc1	-16%	?	-18%	.	2%	29%	.
COc1cc(/C=C2/C(=O)NN(c3ccccc3)C2=O)cc(Br)c1O	-25%	4%	-4%	-13%	-22%	-29%	.
O=C1c2cccc3c(Cl)ccc(c23)C(=O)N1O	-12%	?	-21%	?	0.5µM*	?	1.1*
O=C(CSc1ccsc1[N+](=O)[O-])NCc1ccccc1	-25%	?	79µM*	1%[11.6 µM]	-1%	?	?
Cc1ccc(NC(=O)CSc2nc(C)cc(C)c2C(=O)Nc2cccc(C)c2)cc1	-3%	-3%	9%	.	22%	4%	.
COc1ccccc1Nc1nc(NCCCN(C)C)nc(N)c1[N+](=O)[O-]	-19%	18µM*	-24%	79µM*	56µM*	-21%	60*
CN(C)CCCNc1cc(-c2ccccc2)nc2cc(-c3cccc(F)c3)nn12	-20%	8%	-15%	-1%[11.6 µM]	?	-27%	48*
NCCNc1ncnc2ccc(-c3ccc4c(c3)OCO4)cc12	.	.	.	.	.	.	27*
Cc1cc(C(=O)Nc2ccc(S(=O)(=O)Nc3nccs3)cc2)c(C)o1	0%	-27%	0%	-30%	-9%	13%	.
c1ccc2c(c1)Cc1cc3ccccc3nc1-2	-13%	-9%	-10%	-1%[11.6 µM]	?	?	30*
NC(=O)c1ccc2c(=O)c(O)c(-c3cc(Cl)c(N)c(Cl)c3)[nH]c2c1	4%	-2%	-1%	?	56µM*	?	38*
CNc1ncnc2ccc(-c3ccc4c(c3)OCO4)cc12	-3%[60.1 µM]	.	.	.	.	.	.
CCCN(CC(=O)Nc1ccccc1C)C(=O)Cc1c[nH]c2ccccc12	2%	.	-8%	3%	7%	4%	.
